RORg inh = blocks mouse ROR gamma transcriptional activity; P51450; Drosophila S2 Gal4-RORgamma UAS-luciferase reporter, 20 h; AID 2551; Potency, µM (top dose mostly 53.6 µM), for inactives: at the highest dose activity change, negative = inhibition, hits mostly inhibitors; hit rate 5.4% among 310,000; also: potency is read from the fitted curve at half-maximal effect; % is scaled to controls: 0 for no effect and ±100 for the full control effect; nearly all actives have a fitted effect of over 60% in size
Target sequence (P51450 whole entry, looked up, the tested form may be a part): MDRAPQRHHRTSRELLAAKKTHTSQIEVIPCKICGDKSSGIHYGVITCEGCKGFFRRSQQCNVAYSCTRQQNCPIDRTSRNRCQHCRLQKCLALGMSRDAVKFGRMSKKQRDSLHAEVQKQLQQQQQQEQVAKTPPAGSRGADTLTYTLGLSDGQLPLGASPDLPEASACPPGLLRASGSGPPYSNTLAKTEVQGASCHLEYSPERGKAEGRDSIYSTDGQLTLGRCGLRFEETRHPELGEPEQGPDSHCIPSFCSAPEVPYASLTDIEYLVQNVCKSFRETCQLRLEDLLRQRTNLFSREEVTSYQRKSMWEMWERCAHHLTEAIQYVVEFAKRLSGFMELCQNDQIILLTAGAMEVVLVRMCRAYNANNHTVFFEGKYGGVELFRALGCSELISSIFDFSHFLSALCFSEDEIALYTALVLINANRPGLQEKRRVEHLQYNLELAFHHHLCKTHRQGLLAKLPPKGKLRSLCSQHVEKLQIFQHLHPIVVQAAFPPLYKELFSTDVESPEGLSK
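Stably transfected Drosophila Schneider cells are the test system, with ROR gamma fused to Gal4 and luciferase under UAS control; luminescence is read after 20 hr of 700 uM copper sulfate induction at ambient temperature.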
p53 reactivation = mutant p53 re-activation in reporter cells; H1299 p53-A138V BP100-luciferase reporter, luminescence, 24 h; Potency, µM (titrated, usually from 92.2 µM), without a hit: at the top dose activity change, positive = activation, actives largely listed as activators; hit rate 0.063% among 320,000; AID 504706; also: potency is read from the fitted curve at half-maximal effect; % of control where 0% means no effect; nearly all actives have a fitted effect of over 45% in size
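H1299 (p53-null), stable ts p53-A138V + BP100-Luc; 1000 cells/well, Opti-MEM/10% FBS; cpd 4 pt, 1:5; 24 h, 37 deg C, 5% CO2; detection reagent 10 min RT; luminescence.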
ELG1 DNA repair = inhibitors of ELG1-dependent DNA repair in HEK293T cells | HEK293T ELG1-luciferase reporter, luminescence, 16 h; DNA damage induced by 5-fluorouridine | Potency, µM (series often up to 46.1 µM), for the others: at the highest dose activity change, negative = inhibition, usual class: inhibitors | hit rate 2.3% among 330,000; also: potency is read from the fitted curve at half-maximal effect; % is scaled to controls: 0 for no effect and ±100 for the full control effect; nearly all actives have a fitted effect of over 55% in size
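Step one: seed 2,000 cells per well. Step two: pin-transfer compound or DMSO alongside 5-fluorouridine. Step three: incubate 16 hr, 37 °C, 5% CO2. Step four: add ONE-Glo, wait 30 min, read luminescence.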
Giardia killer = kills Giardia lamblia; Giardia lamblia trophozoite viability; hit rate 0.15% among 340,000; activity change, % at 7.66 µM, hits read low; in the data active = activity change below about -80%; inconclusive = between about -30% and that limit;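 also: parasites exposed to compound for two days anaerobically before the ATP read; % is scaled to controls: 0 for no effect and ±100 for the full control effect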
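Viability, read as ATP luminescence: trophozoites at 100 cells/well, compound added, 48 hrs anaerobic at 37 deg C, then 15-30 min room-temperature development before reading.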
BRCA1 expr up = activators of BRCA1 expression; Potency, µM (series often up to 46.1 µM), for the others: at the top dose activation, actives largely listed as activators; AID 624202; MCF7-BRCA1-FFLuc reporter, luminescence, 48 h; response scale: scaled: vehicle 0%, 10 µM genistein 100%; hit rate 1.1% among 380,000; also: potency is read from the fitted curve at half-maximal effect; nearly all actives have a fitted effect of over 80% in size
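MCF7-BRCA1-FFLuc, 2000 cells/well; 2 h attach, 37 °C/5% CO2; compound 48 h; luciferase substrate 15 min; luminescence end-point. Norm. to genistein 10 microM max activation and DMSO; concentration-response curves fitted.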
VP16 counter = counter-screen for ROR gamma inhibitors: Gal4-VP16 reporter. Drosophila S2 Gal4-VP16 UAS-luciferase, luminescence, 20 h. Potency, µM (highest dose often 53.6 µM), without a hit: at the highest dose activity, negative = inhibition, most hits filed as inhibitors. hit rate 3.5% among 310,000. AID 2546;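 also: Gal4-VP16 expression switched on by copper sulfate through the metallothionein promoter; potency is read from the fitted curve at half-maximal effect; % is scaled to controls: 0 for no effect and ±100 for the full control effect; nearly all actives have a fitted effect of over 50% in size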
Starred values were filed as active, the others as inactive; u = inconclusive; x = no result given; [ ] = dose if it differs, or a comment. Shown are actives, neighbours in structure and some others; about 7.6% of the full set was active somewhere. Unless noted, calls follow the shape of the dose curve; as a rule, active = well fitted curve in the direction sought with a large enough effect; inconclusive = small, poorly fitted or top-dose-only effect, or another doubt; inactive = no such curve, though single readings can be large; an effect the other way counts as inactive or inconclusive.

SMILES	RORg inh	p53 reactivation	ELG1 DNA repair	Giardia killer	BRCA1 expr up	VP16 counter
Cn1ncc(SCc2ccccc2)c(Cl)c1=O	u	8.0%	8.2µM*	1.3	-22.7%	15.8µM*
COc1ccc(C(=O)NC(=S)Nc2ccc3c(c2)Cc2ccccc2-3)cc1	-20.9%	4.3%	-3.3%	3.0	-29.3%	-18.6%
CCOc1ccc(Br)cc1S(=O)(=O)NCCN(C)C	-9.8%	x	x	-11.1	-5.1%	3.2%
CCOC(=O)CC1(C)c2nc(NC(C)=O)sc2Cc2sc(NC(C)=O)nc21	x	x	x	x	29.0%	x
COc1ccc(/C=C2\SC(=NCc3ccccc3)N(Cc3ccccc3)C2=O)cc1OC	27.6%	-3.5%	13µM*	-15.1	-29.5%	-5.1%
Cc1ccc(N(CC(=O)NCCc2ccccc2C)S(=O)(=O)N(C)C)cc1	x	x	x	x	-5.1%	x
COc1ccc(C/C(C)=N/NC(=S)Nc2ccc(C(C)C)cc2)cc1	4.47µM*	6.5%	-4.0%	-3.1	-31.0%	u
CN(C)S(=O)(=O)N1CCN(CC(O)COc2ccc3cc(Br)ccc3c2)CC1 (stereo not drawn)	63.3%	-4.1%	23.1µM*	2.5	-34.3%	-25.6%
Cc1ccc(-c2c(C(=O)N/N=C/c3ccsc3)nnn2-c2nonc2N)cc1	7.08µM*	-0.8%	0.3%	16.2	-1.7%	20µM*
O=C(COc1ccccc1)Nc1cccc(-c2nnc(-c3ccccc3)o2)c1	-31.2%	2.5%	-13.5%	-10.3	u	u
Cn1cc(CNCCCn2ncc3ccccc32)c(-c2ccccc2F)n1	27.6%	-4.6%	-1.6%	4.0	28.9%	-8.3%
O=C(C1CC1)N(Cc1nc2ccccc2c(=O)[nH]1)Cc1cccs1	u	-1.9%	-3.6%	16.4	-0.5%	-0.6%
COC(=O)/C=C(\C)NC(=O)c1ccccc1Cl	6.2%	0.0%	u	11.9	76.0%	10.1%
CCOc1ccc(NC(=S)Nc2cc(OC)c(Cl)cc2OC)cc1	10µM*	-2.2%	u	-1.4	-28.9%	22.4µM*
Cc1cc(C(=O)Nc2c(C)nn(Cc3ccc(Cl)cc3)c2C)no1	38.1%	-0.8%	u	-1.5	5.0%	-0.7%[10 µM]
COc1ccc(C(=O)O/N=C(\N)c2cccc(C)c2)cc1OC	1µM*	u	u	8.3	u	u
O=C(O)c1cc(-c2ccc3c(c2)OCCO3)n[nH]1	-29.8%	-0.8%	8.7%	0.9	0.0%	-25.6%
OC(COCc1ccc(Cl)cc1)CN1CCN(CC(O)COCc2ccc(Cl)cc2)CC1 (stereo not drawn)	-8.5%	-5.5%	20.6µM*	8.3	-54.9%	-3.8%
CC(C)OC(=O)c1cccc(C(=O)Nc2cccc(NC(=O)c3cccc(C(=O)OC(C)C)n3)n2)n1	4.5%	-3.1%	8.2µM*	-4.4	18.7%	1.8%
CCCCNS(=O)(=O)c1ccc(OCC(=O)OC)cc1	10.7%	-2.0%	-0.7%	5.5	0.5%	-1.8%
CCCS(=O)(=O)c1nc(S(=O)(=O)c2ccc(C)cc2)c(N2CCc3ccccc3C2)s1	8.91µM*	-15.6%	-13.4%	-8.5	-22.3%	u
Cc1ccc(-n2nc3c(=O)n(CC(=O)NC(C)CCc4ccccc4)nc(C)c3c2C)cc1 (stereo not drawn)	3.3%	15.4%	0.651µM*	-6.2	-19.3%	-7.7%
CC1Sc2ccc(S(=O)(=O)N3CCC(C(=O)N(C)Cc4ccco4)CC3)cc2NC1=O (stereo not drawn)	u	2.7%	u	2.0	-15.8%	-8.1%
C/C(=N\NC(=S)NC(C)C)c1ccco1	u	-3.2%	11.3%	16.9	17.2%	4.47µM*
CC(c1n[nH]c(=S)n1Cc1ccccc1)N(C)C (stereo not drawn)	1.78µM*	26.7%	2.1%	-5.4	-2.2%	u
CC(C)=CCC/C(C)=C/CNC(=O)C[C@H]1C[C@H](C(=O)N2CCOCC2)[C@@]2(CCC3CCCC3)c3[nH]c4cc(CCC(=O)N(C)C)ccc4c3CCN2C1=O	x	8.5%	23.1µM*	1.0	-72.1%	x
O=c1/c(=C\c2ccc3c(c2)OCO3)sc2n1CCCN=2	u	26.0%	u	-3.4	u	-25.4%
O=C(NCc1ccco1)c1ccc2nc3sc4c(c3c(=O)n2c1)CCCC4	4.47µM*	u	-2.6%	x	x	u
COc1cccc(CNC(=O)CN(C)S(=O)(=O)c2cnc[nH]2)c1	-0.7%	7.7%	1.0%	11.9	12.3%	0.5%

Source: PubChem BioAssay (National Center for Advancing Translational Sciences (NCATS))
